Records with an inconclusive call do not appear. Activity calls are given as the source filed them. Rule for the calls, unless noted: active = hit-call score of the fitted dose curve at least 0.9, where 1 is the maximum; inconclusive = response in the unintended direction; inactive = score below 0.9.
test: STM_H9_OrnCyssISnorm_ratio: Stemina devTOX quickPredict H9 human embryonic stem cell (hESC)-based Assay for Ornithine (ORN):Cystine (CYSS) Ratio (AID 2283714)
How it was run: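 Ratio of internal-standard-normalized ornithine to cystine, measured by UPLC-HRMS in spent media from the last 24 h. H9 cells kept pluripotent, dosed 72 h with daily media and compound renewal; DMSO 0.1% serves as baseline.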

Compound	outcome	AC50
O=C=NCCCCCCN=C=O	inactive	
CCCCCCCCN(C)CCCCCCCC	inactive	
CN1C(=O)N(c2ccccc2Br)Cc2cnc(Nc3ccc4c(c3)OCC(CO)O4)nc21 (stereo not drawn)		1.18 µM (active)
CN1C(=O)CC[C@H]1c1cccnc1	inactive	
CCCCCCCCCCCC[N+](C)(C)C		4.73 µM (active)
OCCO	inactive	
CC/C(=C(/CC)c1ccc(O)cc1)c1ccc(O)cc1	inactive	
CN(C)C(=O)C1(N2CCCCC2)CCN(CC[C@@]2(c3ccc(Cl)c(Cl)c3)CN(C(=O)c3ccccc3)CCO2)CC1		8.17 µM (active)
CO[C@H]1/C=C/O[C@@]2(C)Oc3c(C)c(O)c4c(O)c(c(/C=N/N5CCN(C)CC5)c(O)c4c3C2=O)NC(=O)/C(C)=C\C=C\[C@H](C)[C@H](O)[C@@H](C)[C@@H](O)[C@@H](C)[C@H](OC(C)=O)[C@@H]1C		4.04 µM (active)

test: CEETOX_H295R_MTT_cell_viability: Viability Assessment in the CeeTox HT-H295R MTT Assay (AID 2283718; active = hit-call score of the fitted dose curve at least 0.9, where 1 is the maximum; inactive = score below 0.9;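 for AC50: curve fitted both ways so AC50 may mark viability loss or gain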)
How it was run: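 MTT reduction (0.5 mg/ml, 4 h at 37 C; absorbance at 570 and 650 nm) gave viability as background-corrected percent change versus controls. H295R cells had 48 h forskolin (10 uM) prestimulation, then 48 h chemical exposure at 0.1% DMSO.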

Compound	outcome	AC50
Cc1cc2c(cc1C(F)(F)F)N(C(=O)Nc1ccc(Oc3cccnc3C)nc1)CC2	inactive	
CCCCCCCCN(C)CCCCCCCC	inactive	
CN1C(=O)N(c2ccccc2Br)Cc2cnc(Nc3ccc4c(c3)OCC(CO)O4)nc21 (stereo not drawn)	inactive	
CC(C)(O)c1ccc(CNC(=O)c2cccnc2Oc2ccc3nonc3c2)cc1	inactive	
O=C(O)Cn1c(=O)n(Cc2ccc(Br)cc2F)c(=O)c2ccc(Cl)cc21	inactive	
CCCCCCCCCCCC[N+](C)(C)C	inactive	
OC12N=C(c3ccccc3)SC1Cc1cc(Cl)ccc12 (stereo not drawn)	inactive	
CC/C(=C(/CC)c1ccc(O)cc1)c1ccc(O)cc1		24.4 µM (active)
O=C(O)c1ccccc1C(=O)OCc1ccccc1	inactive	
CCCCCCCCOc1ccc(C(=O)c2ccccc2)c(O)c1	inactive	
CO[C@H]1/C=C/O[C@@]2(C)Oc3c(C)c(O)c4c(O)c(c(/C=N/N5CCN(C)CC5)c(O)c4c3C2=O)NC(=O)/C(C)=C\C=C\[C@H](C)[C@H](O)[C@@H](C)[C@@H](O)[C@@H](C)[C@H](OC(C)=O)[C@@H]1C	inactive	

test: Tanguay_ZF_120hpf_ActivityScore_legacy: (Legacy) Oregon State University Tanguay Lab 120 Hour Post-fertilization zebrafish Assay Score for Activity (AID 2283742);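 for AC50: dechorionated Tropical 5D wild-type zebrafish embryos held singly per well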
How it was run: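 Binary scoring of mortality and morphology by brightfield at 24 and 120 hpf, summarised into one activity score from 18 components relative to DMSO. Wild-type Tropical 5D zebrafish, chorion removed at 4 hpf, static exposure 6–120 hpf, 28 °C.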

Compound	outcome	AC50
O=C=NCCCCCCN=C=O	inactive	
CC[C@@H]1C[C@H](N(Cc2cc(C(F)(F)F)cc(C(F)(F)F)c2)C(C)=O)c2cc(C(F)(F)F)ccc2N1C(=O)OC(C)C	inactive	
CC1(C)NC(=O)N(c2ccc([N+](=O)[O-])c(C(F)(F)F)c2)C1=O	inactive	
Cc1cccc2ccccc12	inactive	
NCc1cccc(C2CCN(C(=O)c3ccc(C#Cc4ccccc4F)o3)CC2)c1		31.6 µM (active)
Cc1ncc(CO)c(CO)c1O	inactive	
O=CCCCC=O	inactive	
CCCCCCCCCCCO	inactive	
Cc1cc(F)ccc1-c1cc(N2CC[C@@H](O)[C@H]2CO)ncc1N(C)C(=O)C(C)(C)c1cc(C(F)(F)F)cc(C(F)(F)F)c1	inactive	
CCCCCCCCCC(=O)O	inactive	
Cc1ccc(C(C)C)cc1	inactive	
Cc1cc2c(cc1C(F)(F)F)N(C(=O)Nc1ccc(Oc3cccnc3C)nc1)CC2	inactive	
CCCCCCCCN(C)CCCCCCCC	inactive	
O=c1[nH]sc2ccccc12	inactive	
CC(O)CC(C)(C)O (stereo not drawn)	inactive	
CN1C(=O)N(c2ccccc2Br)Cc2cnc(Nc3ccc4c(c3)OCC(CO)O4)nc21 (stereo not drawn)		6.73 µM (active)
CC(C)(O)c1ccc(CNC(=O)c2cccnc2Oc2ccc3nonc3c2)cc1	inactive	
O=C(O)Cn1c(=O)n(Cc2ccc(Br)cc2F)c(=O)c2ccc(Cl)cc21	inactive	
CN1C(=O)CC[C@H]1c1cccnc1	inactive	

Compound	outcome	AC50
CCCCCCCCCCCC[N+](C)(C)C	inactive	
CCN(Cc1cccc(S(=O)(=O)O)c1)c1ccc(C(=C2C=CC(=[N+](CC)Cc3cccc(S(=O)(=O)O)c3)C=C2)c2ccccc2S(=O)(=O)[O-])cc1	inactive	
O=C(O)Cc1cc(I)c(Oc2ccc(O)c(I)c2)c(I)c1		31.3 µM (active)
O=C(O)c1ccccc1-n1cc(C(=O)O)c(=O)c2cc(Nc3c(F)cc(F)cc3Cl)c(Cl)cc21	inactive	
CC1=CC(=O)/C(=C(/C)O)C(=O)O1	inactive	
OCCO	inactive	
OC12N=C(c3ccccc3)SC1Cc1cc(Cl)ccc12 (stereo not drawn)		32.7 µM (active)
CC/C(=C(/CC)c1ccc(O)cc1)c1ccc(O)cc1		28.5 µM (active)
CCN(Cc1cccnc1)C(=O)c1cccc(Cl)c1[C@]1(C)C(=O)N(Cc2ccc(OC)cc2OC)c2ccc(Cl)cc21		32.5 µM (active)
CCO[Si](CCCNC(N)=O)(OCC)OCC	inactive	
O=C(O)c1ccccc1C(=O)OCc1ccccc1	inactive	
COCC(C)OCC(C)OCC(C)O (stereo not drawn)	inactive	
c1ccc2ccccc2c1	inactive	
CCCCCCCCOc1ccc(C(=O)c2ccccc2)c(O)c1	inactive	
CN(C)C(=O)C1(N2CCCCC2)CCN(CC[C@@]2(c3ccc(Cl)c(Cl)c3)CN(C(=O)c3ccccc3)CCO2)CC1		16.2 µM (active)
CCCC(=O)OCCC(C)C	inactive	
c1ccc2n[nH]nc2c1	inactive	
CO[C@H]1/C=C/O[C@@]2(C)Oc3c(C)c(O)c4c(O)c(c(/C=N/N5CCN(C)CC5)c(O)c4c3C2=O)NC(=O)/C(C)=C\C=C\[C@H](C)[C@H](O)[C@@H](C)[C@@H](O)[C@@H](C)[C@H](OC(C)=O)[C@@H]1C	inactive	
Oc1ccccc1	inactive	

Reference: PubChem BioAssay (EPA / NIEHS)
